The structures appear in SMILES notation. Screen size: about 96,000 compounds; about 20,000 (21%) were called active. The list is a sample of the results. Unmarked numbers belong to inactive results.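 How the source made its calls: active means CYP2C19 inhibition above a set limit at 5 µM in the primary screen (cut at about 50% in these data); inactive means the rest.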

Cytochrome P450 2C19 (Homo sapiens), sequence (P33261 whole entry, looked up): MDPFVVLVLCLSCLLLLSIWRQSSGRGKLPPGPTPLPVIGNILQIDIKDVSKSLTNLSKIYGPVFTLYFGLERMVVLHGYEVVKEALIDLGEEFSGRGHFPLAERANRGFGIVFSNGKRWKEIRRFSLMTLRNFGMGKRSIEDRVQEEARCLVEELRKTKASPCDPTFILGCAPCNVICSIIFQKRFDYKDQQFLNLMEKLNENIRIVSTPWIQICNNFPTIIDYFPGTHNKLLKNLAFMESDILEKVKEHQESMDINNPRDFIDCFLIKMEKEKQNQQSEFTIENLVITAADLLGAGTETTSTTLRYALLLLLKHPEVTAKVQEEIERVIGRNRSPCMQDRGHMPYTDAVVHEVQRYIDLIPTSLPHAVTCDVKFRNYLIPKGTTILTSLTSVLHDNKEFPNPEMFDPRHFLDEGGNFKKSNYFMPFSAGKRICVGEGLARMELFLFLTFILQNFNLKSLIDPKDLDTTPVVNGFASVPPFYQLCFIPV

The assay has as its target Cytochrome P450 2C19 (Homo sapiens) (UniProt P33261). The assay can be described thus: blockers of cytochrome P450 2C19 activity – biochemical, luminescence, ADME assay, primary screen (AID 778).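 Further: plate controls were negative control wells for no effect and 2.5 mM tranylcypromine positive control for full effect.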 To be noted: CYP2C19 Supersomes, luciferin-H EGE luminescence, 30 min; at 5 µM; hits give high values.
For `CCSc1nc(C)nc2c1oc1ccccc12`, the inhibition (commonly the relative decrease from the control value, in per cent) was 15.2%. The result for `O=C(Cc1ccc(F)cc1)NC1CCCC1` reads 43.4%; that for `CCCS(=O)(=O)N1CCCC(C(=O)NCCN2CCCCC2C)C1` (configuration not stated), -13.4%. In the case of `Cc1ccc(C(=O)N/N=C/c2sc(=O)n(Cc3cccc(C(=O)O)c3)c2Cl)cc1`, the inhibition is 22.8%. With `COC(=O)c1ccc(S(=O)(=O)c2ccc(C(=O)OC)s2)s1`, the inhibition was 24.5%. For the compound `CCCC(C)C(=O)Nc1ccc(NC(C)=O)cc1` (configuration not stated), the inhibition is -6.8%. With `Cc1ccc2nc(SC(C)C(=O)NCc3ccco3)[nH]c2c1` (configuration not stated), the inhibition is 19.9%.

In the case of `Cn1cc(S(=O)(=O)N2CCN(c3ccc(F)cc3)CC2)c(=O)n(C)c1=O`, the inhibition is 26.4%.

Turning to `CC1=C(C(=O)Nc2ccc(Cl)cc2)C(c2ccco2)NC(=O)N1` (configuration not stated), the inhibition is 18.4%.

As to `CCN(CC)C(=O)CSc1nnc(-c2cnccn2)n1-c1ccc(C)cc1`, the inhibition is -1.8%. The figure for `Nc1ccc(-c2nnc(-c3ccc(-c4ccccc4)cc3)o2)cc1` is 25.3%; for `CCCc1[nH]nc2c1C(c1ccc(OC)c(Cn3nc(C)c(Br)c3C)c1)C(C#N)=C(N)O2` (configuration not stated) it is 8%. Take `CC1(C)CC(=O)NC=C(c2ccccc2)C1`: the inhibition is 23.8%. Turning to `COc1ccccc1CSc1nc2ccccc2[nH]1`, the inhibition is 51.7% (active). As to `CN(C)c1ccc(/C=C2\NC(=S)N(Cc3ccccc3)C2=O)cc1`, the inhibition was 57.6% (active). The result for `Cc1ccc(O)c(CNc2nc3ccccc3n2C)c1` reads 39.6%.

As to `CCC(=O)Nc1ccc(C(=O)Nc2cccc(OC)c2)cc1`, the inhibition was -0.7%. The result for `Cc1ccc(C(=O)/C=C/c2c(C)nn(-c3ccccc3)c2Cl)cc1` reads 76.2% (active).

On to `CCOc1ccc(-c2nnn(CC(=O)N3CCN(c4ccc(F)cc4)CC3)n2)cc1OCC`, for which the inhibition was 18.2%.

In the case of `CCN(c1ccccc1)S(=O)(=O)c1ccc(N)cc1`, the inhibition is 12.9%.

`Cc1oc2nc(SCC(=O)NCc3cccnc3)nc(N)c2c1C`: the inhibition is 8%.

For the compound `COc1ccc(NC(=O)c2c(SC)nsc2SC)cc1`, the inhibition is 7.1%. The figure for `CCCOc1cc(C)c(S(=O)(=O)n2nnc3ccccc32)cc1C` is -9.4%; for `CC(C)N(C(=O)COC(=O)c1ccccc1C(=O)N1CCN(c2ccc(F)cc2)CC1)C(C)C` it is 44.2%; for `Cc1ccc(C(=O)OCC(=O)NCc2ccc3c(c2)OCO3)s1` it is 64% (active).

Take `O=C1c2cccc3cc(Br)cc(c23)C(=O)N1Nc1ccccc1`: the inhibition is 29.2%.

As to `CCCc1cc(=O)[nH]c(SCC(=O)OCc2ccccc2)n1`, the inhibition was 55% (active).

The record behind these values is PubChem BioAssay AID778 (Sanford-Burnham Center for Chemical Genomics, 2007).
